For 76 compounds, max response results are on record in PubChem BioAssay AID652105 (National Center for Advancing Translational Sciences (NCATS), 2013).

Out of some 330,000 compounds screened, about 4,100 (1.2%) were called active. Another 2% or so got no clear call; they are omitted. The sample holds actives, similar compounds and a random draw of the others, so the mix is not that of the screen. Rule for the calls: active = max response of -50% or lower; inconclusive = between -30% and -50%; inactive = -30% or higher.
% is set by controls: 0 for no effect and ±100 for the full control effect.

In this assay the target is Phosphatidylinositol 5-phosphate 4-kinase type-2 alpha (Homo sapiens) (UniProt P48426). The assay can be described thus: qHTS for Inhibitors of phosphatidylinositol 5-phosphate 4-kinase (PI5P4K). Note: value at the top dose of about 77 µM. Conditions: PI5P4Kalpha enzyme, ADP-Glo luminescence, 60 min; stronger effect = lower value. An outline of the steps: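 Quantitative HTS of the MLSMR library against PI5P4Kalpha with substrate. ATP added last at 5 microM final; room temperature, 60 minutes. Remaining ATP depleted, ADP converted and read as luminescence.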
Chain of Phosphatidylinositol 5-phosphate 4-kinase type-2 alpha (Homo sapiens) (P48426 whole entry, looked up): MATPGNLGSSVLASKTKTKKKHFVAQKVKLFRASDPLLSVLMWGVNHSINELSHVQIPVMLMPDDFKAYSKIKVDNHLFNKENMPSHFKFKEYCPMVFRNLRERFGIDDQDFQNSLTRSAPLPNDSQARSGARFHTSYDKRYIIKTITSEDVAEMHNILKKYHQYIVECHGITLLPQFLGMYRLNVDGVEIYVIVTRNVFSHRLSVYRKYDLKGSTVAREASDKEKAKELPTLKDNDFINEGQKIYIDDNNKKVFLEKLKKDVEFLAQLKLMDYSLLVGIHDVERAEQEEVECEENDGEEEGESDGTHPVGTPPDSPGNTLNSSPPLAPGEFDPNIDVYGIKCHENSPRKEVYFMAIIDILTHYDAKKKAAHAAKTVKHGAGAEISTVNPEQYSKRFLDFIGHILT
In the case of `COc1ccc(C2=NN(C(C)=O)C(c3ccccc3)C2)cc1` (stereo unspecified), the max response is -5.07% (inactive).
Next, `O=[N+]([O-])c1ccc(C=NN=Cc2ccc([N+](=O)[O-])cc2)cc1`: -4.59% (inactive); `Cc1ccc(S(=O)(=O)/N=C2\C=C(NS(=O)(=O)c3ccc(C)cc3)C(=O)c3ccccc32)cc1`: -25.4% (inactive).
`CC(=O)c1c(C)[nH]c(=S)c(C#N)c1-c1ccc(F)cc1`: the max response is -20.4% (inactive).
Next, `O=c1[nH]c2ccccc2n2c(-c3ccccc3)nnc12`: -92.9% (active); `CCCCNC(=O)OC1CC2CC1[C@H]1CCCCN1C2=O` (stereo partly specified): 2.78% (inactive); `CCCNC(=O)C1(C)CCCN(C(=O)c2oc3ccccc3c2C)C1` (stereo unspecified): -7.4% (inactive).
With `CCc1nc2ccc(C(=O)Nc3ccc(OC)c(OC)c3)cn2c1N(C)C(=O)c1cccc(OC)c1` the figure was 3.96% (inactive); with `Cc1ccc(C2=N/C(=C\c3ccc(OS(=O)(=O)c4ccc(C)cc4)cc3)C(=O)O2)cc1`, -1.18% (inactive).
For the compound `COC(=O)[C@@]12C[C@@H](CC(=O)N3CCCCC3)C(=O)N(Cc3ccc4c(c3)OCO4)C1=CCC(C)(C)C2`, the max response is -2.52% (inactive).
Next, `CCCOc1ccc(F)cc1-c1cc(C(=O)Nc2ccc(F)c(Cl)c2)[nH]n1`: -4.85% (inactive).
On to `C=CCNC(=O)CSc1nc2sc(C)c(C)c2c(=O)[nH]1`, for which the max response is -2.42% (inactive).
Next, `COC(=O)C[C@H]1C=C[C@H](NC(=O)c2ccc(F)cc2)[C@@H](CO)O1`: -0.944% (inactive); `CC(=O)N(C1=C(Cl)C(=O)c2ccccc2C1=O)c1ccc(C(=O)O)cc1`: -81.9% (active); `COc1ccc(NC(=O)C2Cc3c(-c4ccc(Cl)cc4)ccnc3O2)cc1` (stereo unspecified): -2.22% (inactive).
With `C[C@@H]1CN([C@H](C)CO)S(=O)(=O)c2ccc(C#C[C@@H](C)O)cc2O[C@@H]1CN(C)Cc1ccc(-c2ccccc2)cc1` the figure was 2.03% (inactive); with `CCOC(=O)c1c(NC(=S)NC(=O)/C=C/c2cccs2)sc(C)c1C`, -4.36% (inactive).
With `O=C1CC(c2ccccc2)=NN1c1ccc([N+](=O)[O-])cc1` the figure was -52.7% (active); with `CC(=O)Oc1ccc(Cn2c(C)c(C(=O)NCc3ccc(C#N)cc3)sc2=O)cc1`, 2.41% (inactive).
`Cc1nn(-c2ccc([N+](=O)[O-])cc2)c(N)c1-c1ccccc1`: the max response is -3.48% (inactive).
With `COc1ccc(OCc2n[nH]c(=S)n2N)cc1` the figure was -58.2% (active); with `CCCCNC(=O)C[C@@H]1C[C@@]2(C(=O)OC)CC(C)(C)CC=C2N(Cc2ccco2)C1=O`, 4.39% (inactive); with `CCOc1ccc(CCN2C(=O)c3cccnc3C2=O)cc1OCC`, -0.64% (inactive).
With `COCCNC(=O)C1CCCN(Cc2ccccc2Cl)CC1` (stereo unspecified) the figure was 0.686% (inactive); with `CCn1cc(/C=C2/SC(=S)NC2=O)c(C)n1`, -66.5% (active); with `Nc1cccc(-c2cncc(N3CCN(Cc4ccccn4)CC3)n2)c1`, -6.48% (inactive).
Regarding `CC(=O)c1cccc(-c2cnc3c(NC=O)cc(-c4ccccc4Oc4ccccc4)cn23)c1`, the max response was -13% (inactive).
As to `CCCCCCN1CCN(C2CN(Cc3cn(CCCCCC)nn3)S(=O)(=O)C2)CC1` (stereo unspecified), the max response was -1.03% (inactive).
Next, `Nc1ccc2[nH]c(=S)sc2c1`: -73.9% (active); `CCn1c(COc2c(C)cccc2C)nnc1SCc1nc2ccccc2c(=O)[nH]1`: -1.01% (inactive).
Next, `Cc1ccc(S(=O)(=O)N2CCN(CC(=O)N/N=C/c3cc([N+](=O)[O-])ccc3Cl)CC2)cc1`: 4.76% (inactive); `Fc1ccccc1/C=N/n1c(-c2cccnc2)n[nH]c1=S`: 5.87% (inactive); `CCOC(=O)c1ccc(COC(=O)c2cc(=O)[nH]c3ccccc23)o1`: 0.0752% (inactive).
Next, `CC(=O)N1Cc2cc(C(=O)NCc3cccc(F)c3)nc(-c3cccc(C4=CCCCC4)c3)c2[C@H]1CCO`: 12.2% (inactive).
Turning to `COc1ccc(CNC(=O)C2CCN(C(=O)c3ccccc3)CC2)cc1`, the max response is 6.89% (inactive).
Consider `CCCCCNC(=O)C(c1ccc(OC)cc1)n1c(=O)c(-c2ccccc2)nc2ccccc21` (stereo unspecified), for which the max response was 8.24% (inactive).
Next, `CC1(C(=O)NS(=O)(=O)c2ccccc2)CCN1C(=O)C1CCCCC1` (stereo unspecified): 0.69% (inactive); `CCCOc1ccc(Cn2c(O)cc(=O)[nH]c2=O)cc1`: -26.6% (inactive).
With `CC(=O)c1ccc(S(=O)(=O)N2CCN(C(=O)/C=C/c3ccc4ccccc4n3)CC2)cc1` the figure was -58.5% (active).
As for `COCCCNC(=O)c1cccc2c(-c3ccc(O)c(OC)c3)coc12`, the max response is 4.94% (inactive).
Next, `CCOc1ccc2[nH]c(=S)sc2c1`: -59.6% (active); `O=C1c2ccccc2C(c2nc3ccccc3[nH]2)N1c1ccccc1` (stereo unspecified): -0.58% (inactive); `CC1(C(=O)NCc2ccccc2)CN(S(C)(=O)=O)CC(=O)N1CC(F)(F)F` (stereo unspecified): -7.01% (inactive).
Next, `COC(=O)[C@]12CCCCC=C1N(Cc1ccco1)C(=O)[C@H](CC(=O)NCCCCc1ccccc1)C2`: 0.498% (inactive); `S=c1[nH]nc(COc2ccccc2)n1-c1ccccc1`: 2.36% (inactive); `CCOC(=O)c1ccc(Nc2cc3ccccc3c(=O)[nH]2)cc1`: 3.2% (inactive).
For the compound `CC(C)CCNC(=O)c1[nH]c(C(F)(F)F)nc1-c1ccccc1`, the max response is -8.89% (inactive).
Take `COc1ccc(Cc2nnc(NC(=O)Cc3cccs3)s2)cc1`: the max response is -87.6% (active).
With `CNc1cc(-c2c(OC)cccc2OC)ncn1` the figure was 3.83% (inactive); with `COc1ccc(CCCNC(=O)C2Cc3c(-c4cccc(C(N)=O)c4)ccnc3O2)cc1` (stereo unspecified), -10.3% (inactive).
Take `O=C(Nc1cccc2ccccc12)c1[nH]c(-c2ccccc2)c2c1C(=O)N(C1CC1)C2=O`: the max response was -0.344% (inactive).
With `O=C(Nc1ccc2c(c1)OCCO2)C1c2ccccc2OCC(=O)N1Cc1ccccn1` (stereo unspecified) the figure was 6.39% (inactive); with `O=C1/C(=C\c2ccc([N+](=O)[O-])cc2)CS(=O)(=O)C/C1=C/c1ccc([N+](=O)[O-])cc1`, -83.1% (active).
With `CCc1nc2c(OCCOc3ccccc3)cccn2c1N(C)C(=O)c1cccs1` the figure was -2.92% (inactive); with `CCOC(=O)/C(N=Nc1cc(C(=O)O)cc(C(=O)O)c1)=C(\O)CCl`, -52.4% (active).
With `C=CCN1C=C2C(=O)C(C)(OC(=O)CCc3ccccc3)C(=O)C=C2C=C1c1ccc(C#N)cc1` (stereo unspecified) the figure was -25.6% (inactive); with `Clc1ccccc1Nc1nc(NCc2cccs2)nc2ccsc12`, -4.54% (inactive); with `COC(=O)C[C@H]1C=C[C@@H](NS(=O)(=O)c2ccc(C)cc2)[C@@H](CO)O1`, 0.772% (inactive).
Regarding `CCOc1ccc(-n2c(O)c(/C=N/Nc3nnc(C)c(=O)[nH]3)c3ccccc3c2=O)cc1`, the max response was -64% (active).
Next, `COc1ccc(C2CC(c3ccc([N+](=O)[O-])cc3)=NN2C(C)=O)cc1` (stereo unspecified): 0.372% (inactive); `CC(C)[C@H](NC(=O)c1ccccc1F)C(=O)Nc1cccc(S(=O)(=O)N2CCOCC2)c1`: 0.136% (inactive).
Next, `O=C(Nc1ccccc1)c1ccccc1Br`: 2.77% (inactive); `CC(C)C[C@@H]1Cc2[nH][nH]c(=O)c2[C@H](CCc2ccccc2)O1`: 19.9% (inactive).
Next, `COc1ccc(C(C(=O)Nc2c(C)cccc2C)N2CCN(c3ccc(C)cc3)CC2)cc1` (stereo unspecified): 5.89% (inactive).
For `COC(=O)c1ccc2nc(-c3ccc(Cl)cc3)c(Cc3cccc(F)c3)n2c1`, the max response is 7.01% (inactive).
Next, `CC1(C)OC(=O)C2=C(C[C@@H](C3CC3)O[C@H]2c2ccc(Cl)cc2)O1`: 8.12% (inactive); `OC(c1ccccc1)c1nc(-c2cnc3ccccc3c2)cs1` (stereo unspecified): -0.318% (inactive); `COC(=O)/C=C\C(=O)Nc1cccc([N+](=O)[O-])c1`: -26.6% (inactive).
Next, `Cc1ccc(CNC(=O)c2cccc3c2C(=O)c2ccc(N4CCC(C)CC4)cc2S3(=O)=O)cc1`: -1.75% (inactive).
Next, `C=CS(=O)c1sc(Cl)c(N2CCOCC2)c1[N+](=O)[O-]` (stereo unspecified): -71.5% (active); `COc1cc(O)c2c(=O)c3c(O)c(O)ccc3oc2c1OC`: -7.12% (inactive).
As to `CCCCCCCCN1C(=O)[C@H](CC(=O)NCc2cccc3ccccc23)C[C@@]2(C(=O)OC)CCCCC=C12`, the max response was 22.3% (inactive).
Next, `O=c1[nH]c(=O)n(Cc2ccco2)c2c1C(C(F)(F)F)(C(F)(F)F)N=C(c1ccco1)N2`: -76.9% (active).
`Nc1c(NCCc2ccccc2)c2ccccc2oc1=O`: the max response is -0.531% (inactive).
Regarding `CN1OC[C@@H]2CN(S(=O)(=O)c3cccc(C(F)(F)F)c3)[C@H](c3ccc(-c4cc5ccccc5o4)cc3)C[C@@H]21`, the max response was 4.81% (inactive).
With `CCOC(=O)[C@]12CCCC=C1N(CCC1=CCCCC1)C(=O)[C@H](CC(=O)NCCCCc1ccccc1)C2` the figure was 0.467% (inactive).
